The values that follow come from the supplement of paper PMC4840960.

Assay [1] deals with E18 rat cortical neuron-glia co-culture. The assay is described as follows: fiber score / MBP score (myelination specific beyond OL differentiation) (ratio); higher = more myelination-specific MBP alignment. The note with it: treatment time: 8 days (DIV5-DIV13). In outline: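 The measure is the ratio of fiber score to MBP score, where fiber score is continuous MBP fiber length per Olig2+ nucleus and MBP score is thresholded MBP area × intensity per Olig2+ nucleus. Primary E18 rat cortical co-cultures received library compounds at 1 or 5 µM in myelination medium from DIV5 to DIV13, then were fixed in 4 % paraformaldehyde and stained for MBP, Olig2 and DAPI before analysis of four 10X fields per well in duplicate wells.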

Assay [2] shares this test system. The assay can be described thus: myelination (MBP fiber length per Olig2+ nucleus), % of 1 µM DAPT response (DMSO = 0) (% of DAPT); higher = more myelination, active = 50 or more. The note with it: treatment time: 8 days (DIV5-DIV13). In outline: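 The myelination value was the continuous straight MBP fiber length per Olig2+ nucleus, scaled between 0.1 % DMSO (0) and a 1 µM positive control (100). It was measured in primary E18 rat cortical co-cultures treated with library compounds at 1 or 5 µM in myelination medium from DIV5 through DIV13. Cells were fixed in 4 % paraformaldehyde and stained for MBP, Olig2 and DAPI, and four 10X fields per well were imaged in duplicate wells.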

Consider `CC(=O)OCC(=O)[C@@]1(O)CC[C@H]2[C@@H]3CCC4=CC(=O)CC[C@]4(C)[C@H]3C(=O)C[C@@]21C` [Cortisone acetate], for which the “fiber score / MBP score” value in assay [1] (1 µM) turned out to be 0.82; in assay [1] (5 µM) it was 0.732. Also, the myelination is -45.2 (inactive) in assay [2] (1 µM) and -20.1 (inactive) in assay [2] (5 µM).

On to `CCN(CC)C(=O)C1(c2ccccc2)CC1CN` (stereo unspecified) [Milnacipran], for which the “fiber score / MBP score” value in assay [1] (1 µM) amounted to 0.697; in assay [1] (5 µM) it was 0.817. Further, the results for the myelination in assay [2] (1 µM) and in assay [2] (5 µM) were -8.81 (inactive) and -7.54 (inactive), respectively.

Turning to `O=C1CC2(CCCC2)CC(=O)N1CCCCN1CCN(c2ncccn2)CC1` [Buspirone], the “fiber score / MBP score” value in assay [1] (1 µM) was found to be 0.713; in assay [1] (5 µM), 0.313. Besides, the values for the myelination in assay [2] (1 µM) and in assay [2] (5 µM) were -14.9 (inactive) and -34 (inactive), respectively.

Take `CN(C)CCc1c[nH]c2ccc(C[C@H]3COC(=O)N3)cc12` [Zolmitriptan]: the entries for the “fiber score / MBP score” value in assay [1] (1 µM) and in assay [1] (5 µM) were 0.791 and 0.785, respectively. Further, the myelination in assay [2] (1 µM) is -9.2 (inactive); in assay [2] (5 µM), -14.6 (inactive).

Consider `Cc1ccc(S(=O)(=O)NC(=O)NN2CCCCCC2)cc1` [Tolazamide], for which the “fiber score / MBP score” value turned out to be 0.701 in assay [1] (1 µM) and 0.729 in assay [1] (5 µM). Moreover, the myelination in assay [2] (1 µM) is -15.6 (inactive); in assay [2] (5 µM), -16.8 (inactive).

Regarding `CC(=O)NC[C@H]1CN(c2ccc(N3CCOCC3)c(F)c2)C(=O)O1` [linezolid], the “fiber score / MBP score” value in assay [1] (1 µM) turned out to be 0.899; in assay [1] (5 µM), 0.929. Moreover, the myelination in assay [2] (1 µM) was -7.33 (inactive); in assay [2] (5 µM), 0.414 (inactive).

For the compound `CCCCC1=NC2(CCCC2)C(=O)N1Cc1ccc(-c2ccccc2-c2nnn[nH]2)cc1` [Irbesartan], the entries for the “fiber score / MBP score” value in assay [1] (1 µM) and in assay [1] (5 µM) were 0.679 and 0.752, respectively. In addition, the myelination is -12.8 (inactive) in assay [2] (1 µM) and -10.8 (inactive) in assay [2] (5 µM).

In the case of `Brc1c(NC2=NCCN2)ccc2nccnc12` [Brimonidine], the figures for the “fiber score / MBP score” value in assay [1] (1 µM) and in assay [1] (5 µM) were 0.915 and 0.784, respectively. Besides, the myelination in assay [2] (1 µM) is -13.9 (inactive); in assay [2] (5 µM), -32 (inactive).

Consider `CC(C)NCC(O)COc1cccc2[nH]ccc12` (stereo unspecified) [Pindolol], for which the “fiber score / MBP score” value in assay [1] (1 µM) is 1.07; in assay [1] (5 µM), 0.955. Also, the results for the myelination in assay [2] (1 µM) and in assay [2] (5 µM) were -3.4 (inactive) and -3.46 (inactive), respectively.
